Assay results reported in PubChem BioAssay AID1347426 (Functional Genomics Laboratory (NCATS/FGL), 2020).
About 1,400 (4.5%) of roughly 31,000 sequences were called active.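 Rule for the calls: active = median seed-adjusted z-score above 1 or below -1; inactive = the rest.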 The entries come from a sample that favours actives as a whole.

Test: Novel Modifiers of Survival Motor Neuron (SMN) Protein: Gene Identification via Genome-wide siRNA Screen;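 note: luminescence tracks full-length SMN protein made from the SMN2 reporter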
Conditions: HEK293T SMN2-luciferase reporter, siRNA knockdown, 72 h; actives lie on both sides
Outline: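 Steps: spot 1 pmol siRNA, add Lipofectamine RNAiMax in serum-free DMEM, seed HEK293T SMN2–luciferase reporter cells; incubate 72 h at 37 °C; add ONE-Glo; normalize luminescence to control siRNA, log10, MAD. Candidates: |MAD| > 1.0.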

| Sequence | median seed-adjusted z-score |
| --- | --- |
| AAAAAUCGCUGGACAUGUATT against DNASE2B | 0.86 (inactive) |
| CGAUCCUAUUCGAUGAGAATT against GRM5 | -0.227 (inactive) |
| CCGCUGAACCUGUUGAAGATT against SGMS2 | -0.492 (inactive) |
| CAAUAGUAAAGGGAUAUAATT against MED27 | -1.62 (active) |
| UGUGGAGAAUGACUACAUATT against SPRY4 | -1.23 (active) |
| GGAGAGACCAGUAAACCGATT against NSFL1C | -0.0899 (inactive) |
| UCUCCUUCUUCGGAACGAATT against SCAMP5 | -0.303 (inactive) |
| CAACCUACAUGUUUGCUGATT against SCARF1 | -0.324 (inactive) |
| GAAUCAACAAGAUUGGGAATT against CBS | -0.0696 (inactive) |
| CAGAUGAAAUACUACUUCUTT against ARD1A | -1.05 (active) |
| GAUAGGAUGUGACAAUGAATT against ING2 | 0.126 (inactive) |
| GUGAUGUCAUUAGGCAGAATT against CRIP3 | 1.7 (active) |
| GGACAACCAUCUUCAAAGATT against ZKSCAN5 | -0.229 (inactive) |
| AACCCUUUGUGGAACACCATT against PSMB4 | -0.16 (inactive) |
| AAAUCCCGGUGAUCAUCGATT against MAP1LC3A | 0 (inactive) |
| GCCUCCAAAGGUUACAUUUTT against UBE2E1 | 0.888 (inactive) |
| GAACAUCGUUAUAAGUUGATT against CNTN3 | 0.732 (inactive) |
| ACCGAGAGAUGGUAUAUGATT against SUPT4H1 | -1.01 (active) |
| CAGUUCAUGUGGAUCAUCATT against GABARAPL2 | 0.528 (inactive) |
| CCACUACGGUGUUCAUGCATT against PPARD | 0.0283 (inactive) |
| GGAAGAAUAUGUUUAGAUATT against UBE2N | 0.995 (inactive) |
| AGCUACAAUUUGAAAGAGATT against RNF144A | -0.185 (inactive) |
| GCAGUAAUAUUUAUCUCUUTT against SUCNR1 | 0 (inactive) |
| GGAAGACUAGGAAUCGGAATT against NYX | 0.0685 (inactive) |
| GGCUAUGACGGGAAGGAGATT against PTPN7 | -0.189 (inactive) |
| GACUUAACCAAGAGACGUATT against THOC2 | -1.22 (active) |
| AACUCUUCAGGUGAAGAUATT against SLC8A2 | 0 (inactive) |
| AAAAGACCGUCAACCCUUATT against A2BP1 | 1.17 (active) |
| GGUUGAAGAUGGUACUCCUTT against ADAMTS20 | 1.44 (active) |
| AGUACUUCCUGACGAUGGATT against CST6 | -0.237 (inactive) |
